Laboratory results as given in the supplement of paper PMC6555819.

Experiments:
Assay in all cases: PBM binding z-score (relative to random genomic background probes); higher = stronger binding; sequences stand for … in GC…GCGATTGACAGCGTAGAATGAAGG
[1] = system: RARb homodimer (NR concentration 270 nM)
Procedure, shortened: (§1)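 Probes were double-stranded and carried 34-nt variable regions with direct-repeat seeds, single-nucleotide variants, half-site ablations and random human genomic background sequences, printed on custom Agilent 4×180K protein-binding microarrays. Arrays were incubated 1 h with ligand-free nuclear receptor dimers in PBS pH 7.4, 2% milk, 0.02% Triton X-100, 1 mM DTT, 0.2 mg/mL BSA and 0.4 mg/ml salmon testes DNA. Antibodies against each partner (one per run) detected binding, and scanned fluorescence was regression-normalized. Binding z-scores use the random background probes as reference.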

[2] = system: RARg:RXRa (NR concentration 270 nM, RXRa partner concentration 90 nM)
Procedure, shortened: as §1

[3] = system: RARg homodimer (NR concentration 270 nM)
Procedure, shortened: as §1

[4] = system: RXRa DBDmut IVT, anti-RXR (DBD mutation: RXRa K156A/R161A, NR concentration 90 nM)
Procedure, shortened: as §1

[5] = system: RXRa homodimer (NR concentration 180 nM)
Procedure, shortened: as §1

[6] = system: THRa:RXRa (NR concentration 90 nM, RXRa partner concentration 90 nM)
Procedure, shortened: as §1

[7] = system: THRa homodimer (NR concentration 90 nM)
Procedure, shortened: as §1

[8] = system: VDR:RXRa (NR concentration 270 nM, RXRa partner concentration 90 nM)
Procedure, shortened: as §1

[9] = system: VDR homodimer (NR concentration 270 nM)
Procedure, shortened: as §1

Sequence | PBM binding z-score [1] | PBM binding z-score [2] | PBM binding z-score [3] | PBM binding z-score [4] | PBM binding z-score [5] | PBM binding z-score [6] | PBM binding z-score [7] | PBM binding z-score [8] | PBM binding z-score [9]
CTCGAAAGGTCGGTTTAGGTGAGTATACGGATAA | 1.77 | 2.33 | 2.31 | 1.26 | 1.8 | 4.51 | 0.786 | 1.28 | 1.04
GCTTGTAGATCAATGTTAAGAAAGACTAAGCTAA | -0.892 | -0.411 | -0.155 | 0.255 | -0.609 | -0.166 | -1.2 | -0.368 | -0.713
GGAACGACGGCATTCGAGTTGATAGCATGGCGAT | -1.09 | -0.451 | -0.127 | -0.144 | -0.39 | -0.124 | -1.19 | -0.42 | -0.259
GCTTGGAGGACAAGGTCAGAGCTTTGTCCGTAGA | 3.25 | 3.03 | 3.61 | 0.782 | 2.37 | 3.02 | 1.46 | 1.41 | 0.256
ATCGAAAGGTGGAGGTGAGTATAGAGAAAGGGAA | 1.16 | 0.536 | 0.711 | -0.665 | 0.164 | 0.67 | 0.48 | 0.346 | 0.297
GGTAGTTGGTCAGTAAAAGGTCACACACCGGTCG | 5.4 | 5.49 | 4.84 | -0.0829 | 5.45 | 3.72 | 2.3 | 4.11 | 2.2
CGAACTAGGTCAGAACAGGACGGTGAAGGATGAT | 1.69 | 2.3 | 3.17 | 0.53 | 1.14 | 2.43 | -0.175 | 0.0677 | -0.257
TCTGCTAGGTCAACGATGGTCATCTAATCTGCTA | 3.5 | 4.05 | 4.69 | 1.07 | 2.9 | 3.45 | 0.805 | 2.16 | -0.118
TCTTATAGGTAATACAGGTGAAAGTCGGCATCTA | 0.728 | 0.769 | 0.709 | 1.75 | 1.18 | 1.09 | 0.611 | 1.36 | 0.529
CGAACTAGGGCAGAACAGGACAGTGAAGGATGAT | 0.707 | 0.486 | 0.757 | 0.0235 | -0.0297 | 1.58 | -0.495 | -0.31 | -0.0975
CCTAGTTGGTCAAGGTCAGACACGCTATAGGTAC | 3.62 | 3.19 | 3.82 | 1.56 | 2.73 | 3.34 | 2.57 | 2.83 | 2.29
CCTTACGGGTCACCAGGTTATAGCACGACGAGCG | 3.75 | 5.68 | 5.33 | 0.805 | 6.06 | 3.45 | 0.878 | 4.64 | 1.09
ACACACAGGTGAGTGAAGGTAACTCAGCTGGACG | -0.00486 | 0.394 | 0.59 | -0.0875 | 0.549 | 1.57 | -0.409 | -0.0221 | -0.0907
CCGTGTAGGTTATGGGGCATTCAGGCAACGGTGA | 1.3 | 0.81 | 0.846 | -0.509 | 0.777 | 0.703 | 0.635 | 0.11 | 0.353
ACTACAGGGTCACTAGGCCAGAGTAGGTACGAAT | 3.08 | 4.68 | 4.59 | 2.54 | 4.84 | 3.33 | 0.948 | 3.76 | 1.82
GCTGCTAGGTCAGGTTGGTTAGCTAACGGGTACG | 2.43 | 2.43 | 3.37 | 0.744 | 0.769 | 1.77 | 0.549 | 0.262 | 0.682
ATATGTAGTTTAAGGGTCATTCAGGTTGGTTCGC | 3.9 | 3.91 | 2.88 | 2.39 | 4.82 | 3.37 | 1.71 | 5.34 | 4.96
CATACTAGGTCAAGAGGTCAAAGTCCGCTTCCCG | 5.69 | 8.1 | 7.68 | 3.2 | 8.08 | 4.5 | 2.62 | 6.01 | 4.64
TTACCAAGGTGAGCTGAGGTCGTTGATCCAACTC | 1.78 | 1.24 | 1.11 | 0.206 | 1.53 | 4.79 | 1.88 | 4.19 | 2.5
ACTAGTTGGTCAGCTGTGGTCACACACAATTCGG | 1.25 | 0.489 | 0.965 | 0.13 | 0.281 | 1.77 | 0.0925 | 0.029 | 0.0683
CCGAATGGGGCATAAGGTTACCATAAGCCAGCCC | 1.7 | 1.67 | 1.03 | -0.221 | 1.49 | 2.1 | 1.45 | 0.232 | -0.245
CCTACTCGGCCATCAGGTCATTGATATCAACGTT | 3.21 | 2.43 | 2.51 | 1.21 | 1.33 | 3.16 | 3.66 | 2.37 | 2.42
CTACCAAGGTGAACAAGGTCGTTGGTTACTATTC | 2.16 | 1.79 | 1.29 | 1.28 | 1.87 | 3.19 | 1.81 | 5.92 | 3.03
CTACCAAGGGGAACAAGGTCGTTGATTACTATTC | 1.09 | 0.406 | 0.334 | 0.885 | 0.759 | 1.76 | 1 | 3.86 | 2
GCTTCTAGATCAAGGTTAAGAAAGACTAAGCTAA | 0.106 | 0.25 | 0.347 | 0.0774 | 0.547 | 1.16 | -0.453 | 0.384 | -0.36
TCTGCTAGGTCATTTGGTCAGCTAACGAGCTGCC | 2.97 | 3.84 | 4.17 | 2.58 | 2.34 | 2.42 | 0.658 | 2.21 | 1.49
